# According to PubChem BioAssay (NCI):
# This is part of a sample that, as a whole, favours compounds with a hit. Of some 79,000 tested, about 15% had one in any assay. Values without a mark were called inactive. Active and inactive are the calls of the source. No stated cut-off is given here; in the data, active means growth inhibition above about 70%; inactive means the rest.
# How the values were obtained:
# [1] = NCI Yeast Anticancer Drug Screen. Data for the rad52 strain (AID 147);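 further: 0% = growth of vehicle-treated control cultures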; conditions: S. cerevisiae rad52 mutant growth inhibition, hits give high values
# Outline: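 Growth of repair-deficient yeast cells was compared between compound-treated and vehicle-treated cultures to give percent inhibition.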
# [2] = NCI Yeast Anticancer Drug Screen. Data for the wt1 strain (AID 149);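 further: 0% = growth of vehicle-treated wt1 cultures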; conditions: S. cerevisiae wt1 strain (SPY 50644) growth inhibition, hits give high values
# Outline: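 Measured: growth of wt1 yeast under compound versus vehicle treatment, reported as inhibition.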
# [3] = NCI Yeast Anticancer Drug Screen. Data for the rad50EPP+ strain (AID 151);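 further: 0% = growth of vehicle-treated control cultures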; conditions: S. cerevisiae rad50 mutant strain, hits give high values
# Outline: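 Measured: growth inhibition of rad50EPP+ yeast. Reference: vehicle-treated controls. Screen uses strains with defined genetic alterations in DNA damage repair or cell cycle control.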
# [4] = NCI Yeast Anticancer Drug Screen. Data for the mgt1 strain (AID 153); conditions: S. cerevisiae mgt1 mutant growth inhibition, hits give high values
# Outline: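 Compounds were applied to mgt1 mutant yeast, and growth was then compared against vehicle-treated control cultures to give percent inhibition.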
# [5] = NCI Yeast Anticancer Drug Screen. Data for the rad50 strain (AID 155);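 further: 0% = growth of vehicle-only cultures of the same strain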; conditions: S. cerevisiae rad50 strain growth inhibition, hits give high values
# Outline: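 Growth of the mutant yeast was measured after compound exposure and referenced to vehicle-treated cultures.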
# [6] = NCI Yeast Anticancer Drug Screen. Data for the mec2-1 strain (AID 157); conditions: S. cerevisiae mec2-1 strain, hits give high values
# Outline: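 Compounds were applied to mec2-1 yeast cells. Their growth was then compared with that of vehicle-treated cultures to give growth inhibition.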
# [7] = NCI Yeast Anticancer Drug Screen. Data for the rad14 strain (AID 159);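 further: 0% = growth of vehicle-treated control cultures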; conditions: S. cerevisiae rad14 strain growth inhibition, hits give high values
# Outline: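 Here, inhibition of yeast growth was measured after compound exposure, using a strain with a genetic defect in DNA damage repair and vehicle-treated cultures as the reference.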
# [8] = NCI Yeast Anticancer Drug Screen. Data for the sgs1 mgt1 strain (AID 161);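 further: 0% = growth of cultures given vehicle only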; conditions: S. cerevisiae sgs1 mgt1 strain, hits give high values
# Outline: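 Compounds are added to genetically altered yeast, and growth is compared with cultures given vehicle alone to give percent inhibition.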
# [9] = NCI Yeast Anticancer Drug Screen. Data for the CLN2oe strain (AID 163);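 further: 0% = growth of vehicle-only control cultures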; conditions: S. cerevisiae CLN2oe strain, hits give high values
# Outline: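 Cells of an engineered yeast line with disturbed cell-cycle regulation are treated with compound. Inhibition of growth is then calculated relative to the vehicle-treated reference.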
# [10] = NCI Yeast Anticancer Drug Screen. Data for the cln2 rad14 strain (AID 165);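 further: 0% = growth equal to vehicle treated cultures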; conditions: S. cerevisiae cln2 rad14 strain, hits give high values
# Outline: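 Strain: cln2 rad14 yeast, altered in cell cycle control and DNA damage repair. Read-out: growth inhibition vs vehicle.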
# [11] = NCI Yeast Anticancer Drug Screen. Data for the bub3 strain (AID 167); conditions: S. cerevisiae bub3 mutant strain, hits give high values
# Outline: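 Whole-cell yeast assay. The mutant strain was incubated with compounds, and growth inhibition was determined by comparison with vehicle-treated cells.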
# [12] = NCI Yeast Anticancer Drug Screen. Data for the wt2 strain (AID 169);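 further: 0% = growth of vehicle-treated yeast cultures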; conditions: S. cerevisiae wt2 strain growth inhibition, hits give high values
# Outline: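 Growth of compound-treated yeast is measured and expressed as inhibition relative to vehicle-only controls.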
# [13] = NCI Yeast Anticancer Drug Screen. Data for the mlh1 strain (AID 171);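 further: 0% = growth of vehicle-treated control cultures of the same strain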; conditions: S. cerevisiae mlh1 strain growth inhibition, hits give high values
# Outline: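 Test agents were incubated with yeast bearing a defined DNA damage repair or cell cycle control alteration; values are growth inhibition normalised to vehicle-treated cultures.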
# [14] = NCI Yeast Anticancer Drug Screen. Data for the sgs1 strain (AID 173);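 further: 0% = growth of vehicle-only control cultures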; conditions: S. cerevisiae sgs1 mutant, hits give high values
# Outline: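 Strain with an altered DNA repair or cell cycle pathway exposed to compound. Growth then measured. Value = inhibition versus vehicle control.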
# [15] = NCI Yeast Anticancer Drug Screen. Data for the mlh1 rad18 strain (AID 175); conditions: S. cerevisiae mlh1 rad18 strain growth inhibition, hits give high values
# Outline: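 A repair-deficient yeast strain is exposed to test compound, and growth is scored relative to vehicle-treated controls.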
# [16] = NCI Yeast Anticancer Drug Screen. Data for the rad18 strain (AID 177); conditions: S. cerevisiae rad18 mutant growth inhibition, hits give high values
# Outline: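 DNA-repair-defective yeast; compound treatment; growth inhibition scored against vehicle.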
# [17] = at 5.0 µM (retest, dose inferred, filed as 0.5)
# [18] = at 50.0 µM (retest, dose inferred, filed as 5.0)
smiles,measurement,setting,value
O=C1c2c(O)cccc2-c2nn(CCNCCO)c3ccc(NCCNCCO)c1c23,growth inhibition,[1]; at 1.2 µM,17%
same,growth inhibition,[1]; at 3.7 µM,43%
same,growth inhibition,[1]; at 11.0 µM,73% (active)
same,growth inhibition,[1]; at 33.0 µM,81% (active)
same,growth inhibition,[1]; at 100.0 µM,87% (active)
same,growth inhibition,[2]; at 1.2 µM,8%
same,growth inhibition,[2]; at 3.7 µM,-2%
same,growth inhibition,[2]; at 11.0 µM,11%
same,growth inhibition,[2]; at 33.0 µM,2%
same,growth inhibition,[2]; at 100.0 µM,-4%
same,growth inhibition,[3]; at 1.2 µM,15%
same,growth inhibition,[3]; at 3.7 µM,19%
same,growth inhibition,[3]; at 11.0 µM,39%
same,growth inhibition,[3]; at 33.0 µM,54%
same,growth inhibition,[3]; at 100.0 µM,77% (active)
same,growth inhibition,[4]; at 1.2 µM,16%
same,growth inhibition,[4]; at 3.7 µM,11%
same,growth inhibition,[4]; at 11.0 µM,-3%
same,growth inhibition,[4]; at 33.0 µM,-10%
same,growth inhibition,[4]; at 100.0 µM,2%
same,growth inhibition,[5]; at 1.2 µM,26%
same,growth inhibition,[5]; at 3.7 µM,42%
same,growth inhibition,[5]; [17],27%
same,growth inhibition,[5]; at 11.0 µM,74% (active)
same,growth inhibition,[5]; at 33.0 µM,85% (active)
same,growth inhibition,[5]; [18],79% (active)
same,growth inhibition,[5]; at 50.0 µM,76.9% (active)
same,growth inhibition,[5]; at 100.0 µM,87% (active)
same,growth inhibition,[6]; at 1.2 µM,42%
same,growth inhibition,[6]; at 3.7 µM,29%
same,growth inhibition,[6]; [17],-25%
same,growth inhibition,[6]; at 11.0 µM,40%
same,growth inhibition,[6]; at 33.0 µM,10%
same,growth inhibition,[6]; [18],-14%
same,growth inhibition,[6]; at 50.0 µM,20.4%
same,growth inhibition,[6]; at 100.0 µM,39%
same,growth inhibition,[7]; at 1.2 µM,-3%
same,growth inhibition,[7]; at 3.7 µM,-2%
same,growth inhibition,[7]; at 11.0 µM,-21%
same,growth inhibition,[7]; at 33.0 µM,-13%
same,growth inhibition,[7]; at 100.0 µM,2%
same,growth inhibition,[8]; [17],1%
same,growth inhibition,[8]; [18],-2%
same,growth inhibition,[8]; at 50.0 µM,7%
same,growth inhibition,[9]; at 1.2 µM,26%
same,growth inhibition,[9]; at 3.7 µM,22%
same,growth inhibition,[9]; at 11.0 µM,21%
same,growth inhibition,[9]; at 33.0 µM,5%
same,growth inhibition,[9]; at 100.0 µM,18%
same,growth inhibition,[10]; [17],26%
same,growth inhibition,[10]; [18],14%
same,growth inhibition,[10]; at 50.0 µM,-7.2%
same,growth inhibition,[11]; at 1.2 µM,1%
same,growth inhibition,[11]; at 3.7 µM,-9%
same,growth inhibition,[11]; [17],-24%
same,growth inhibition,[11]; at 11.0 µM,-15%
same,growth inhibition,[11]; at 33.0 µM,-30%
same,growth inhibition,[11]; [18],-13%
same,growth inhibition,[11]; at 50.0 µM,-19.2%
same,growth inhibition,[11]; at 100.0 µM,-26%
same,growth inhibition,[12]; at 1.2 µM,-46%
same,growth inhibition,[12]; at 3.7 µM,-27%
same,growth inhibition,[12]; at 11.0 µM,-41%
same,growth inhibition,[12]; at 33.0 µM,-53%
same,growth inhibition,[12]; at 100.0 µM,-42%
same,growth inhibition,[13]; at 1.2 µM,29%
same,growth inhibition,[13]; at 3.7 µM,7%
same,growth inhibition,[13]; at 11.0 µM,15%
same,growth inhibition,[13]; at 33.0 µM,13%
same,growth inhibition,[13]; at 100.0 µM,21%
same,growth inhibition,[14]; at 1.2 µM,7%
same,growth inhibition,[14]; at 3.7 µM,5%
same,growth inhibition,[14]; at 11.0 µM,7%
same,growth inhibition,[14]; at 33.0 µM,11%
same,growth inhibition,[14]; at 100.0 µM,28%
same,growth inhibition,[15]; [17],-6%
same,growth inhibition,[15]; [18],-7%
same,growth inhibition,[16]; at 1.2 µM,13%
same,growth inhibition,[16]; at 3.7 µM,15%
same,growth inhibition,[16]; at 11.0 µM,-2%
same,growth inhibition,[16]; at 33.0 µM,9%
same,growth inhibition,[16]; at 100.0 µM,0%
NC(N)=NCCCS(=O)(=O)Nc1ccc(Nc2c3ccccc3nc3cc([N+](=O)[O-])ccc23)cc1,growth inhibition,[1]; at 1.2 µM,-26%
same,growth inhibition,[1]; at 3.7 µM,8%
same,growth inhibition,[1]; at 11.0 µM,36%
same,growth inhibition,[1]; at 33.0 µM,79% (active)
same,growth inhibition,[1]; at 100.0 µM,91% (active)
same,growth inhibition,[2]; at 1.2 µM,-20%
same,growth inhibition,[2]; at 3.7 µM,-18%
same,growth inhibition,[2]; at 11.0 µM,-26%
same,growth inhibition,[2]; at 33.0 µM,-15%
same,growth inhibition,[2]; at 100.0 µM,42%
same,growth inhibition,[3]; at 1.2 µM,-21%
same,growth inhibition,[3]; at 3.7 µM,-11%
same,growth inhibition,[3]; at 11.0 µM,17%
same,growth inhibition,[3]; at 33.0 µM,44%
same,growth inhibition,[3]; at 100.0 µM,68%
same,growth inhibition,[4]; at 1.2 µM,-24%
same,growth inhibition,[4]; at 3.7 µM,-29%
same,growth inhibition,[4]; at 11.0 µM,-10%
same,growth inhibition,[4]; at 33.0 µM,18%
same,growth inhibition,[4]; at 100.0 µM,65%
same,growth inhibition,[5]; at 1.2 µM,-4%
same,growth inhibition,[5]; at 3.7 µM,-4%
same,growth inhibition,[5]; [17],23%
same,growth inhibition,[5]; at 11.0 µM,44%
same,growth inhibition,[5]; at 33.0 µM,83% (active)
same,growth inhibition,[5]; [18],88% (active)
same,growth inhibition,[5]; at 50.0 µM,72.9% (active)
same,growth inhibition,[5]; at 100.0 µM,89% (active)
same,growth inhibition,[6]; at 1.2 µM,-37%
same,growth inhibition,[6]; at 3.7 µM,-32%
same,growth inhibition,[6]; [17],-22%
same,growth inhibition,[6]; at 11.0 µM,-26%
same,growth inhibition,[6]; at 33.0 µM,11%
same,growth inhibition,[6]; [18],74% (active)
same,growth inhibition,[6]; at 50.0 µM,60%
same,growth inhibition,[6]; at 100.0 µM,70% (active)
same,growth inhibition,[7]; at 1.2 µM,-10%
same,growth inhibition,[7]; at 3.7 µM,-1%
same,growth inhibition,[7]; at 11.0 µM,-1%
same,growth inhibition,[7]; at 33.0 µM,31%
same,growth inhibition,[7]; at 100.0 µM,81% (active)
same,growth inhibition,[8]; [17],20%
same,growth inhibition,[8]; [18],83% (active)
same,growth inhibition,[8]; at 50.0 µM,63.1%
same,growth inhibition,[9]; at 1.2 µM,-65%
same,growth inhibition,[9]; at 3.7 µM,-47%
same,growth inhibition,[9]; at 11.0 µM,-51%
same,growth inhibition,[9]; at 33.0 µM,-11%
same,growth inhibition,[9]; at 100.0 µM,49%
same,growth inhibition,[10]; [17],-18%
same,growth inhibition,[10]; [18],66%
same,growth inhibition,[10]; at 50.0 µM,47.4%
same,growth inhibition,[11]; at 1.2 µM,0%
same,growth inhibition,[11]; at 3.7 µM,0%
same,growth inhibition,[11]; [17],11%
same,growth inhibition,[11]; at 11.0 µM,-10%
same,growth inhibition,[11]; at 33.0 µM,3%
same,growth inhibition,[11]; [18],70% (active)
same,growth inhibition,[11]; at 50.0 µM,57.8%
same,growth inhibition,[11]; at 100.0 µM,74% (active)
same,growth inhibition,[12]; at 1.2 µM,-49%
same,growth inhibition,[12]; at 3.7 µM,-58%
same,growth inhibition,[12]; at 11.0 µM,-77%
same,growth inhibition,[12]; at 33.0 µM,23%
same,growth inhibition,[12]; at 100.0 µM,50%
same,growth inhibition,[13]; at 1.2 µM,-20%
same,growth inhibition,[13]; at 3.7 µM,-10%
same,growth inhibition,[13]; at 11.0 µM,3%
same,growth inhibition,[13]; at 33.0 µM,32%
same,growth inhibition,[13]; at 100.0 µM,81% (active)
same,growth inhibition,[14]; at 1.2 µM,29%
same,growth inhibition,[14]; at 3.7 µM,1%
same,growth inhibition,[14]; at 11.0 µM,-13%
same,growth inhibition,[14]; at 33.0 µM,23%
same,growth inhibition,[14]; at 100.0 µM,69%
same,growth inhibition,[15]; [17],-8%
same,growth inhibition,[15]; [18],83% (active)
same,growth inhibition,[16]; at 1.2 µM,-28%
same,growth inhibition,[16]; at 3.7 µM,-39%
same,growth inhibition,[16]; at 11.0 µM,-41%
same,growth inhibition,[16]; at 33.0 µM,-13%
same,growth inhibition,[16]; at 100.0 µM,74% (active)
